Bioassay records (PubChem BioAssay)
Gal4-VP16 FLuc – counter-screen for ROR gamma inhibitors: Gal4-VP16 reporter. Potency, µM (series often up to 53.6 µM), for the others: top-dose activity, negative = inhibition, usual class: inhibitors. Drosophila S2 Gal4-VP16 UAS-luciferase, luminescence, 20 h. hit rate 3.5% among 310,000;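 also: Gal4-VP16 expression switched on by copper sulfate through the metallothionein promoter; nearly all actives have a fitted effect of over 50% in size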
TDP1 inh – blocks human tyrosyl-DNA phosphodiesterase 1; hit rate 0.28% among 350,000; recombinant TDP1, AlphaScreen DNA substrate cleavage; Q9NUW8; Potency, µM (top dose mostly 130 µM), inactives show at the highest dose activity change, negative = inhibition, hits mostly inhibitors; also: nearly all actives have a fitted effect of over 40% in size
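Recombinant E. coli-expressed Tdp1 (1 nM) preincubated with compound 15 min at RT, then 5'-biotin/3'-phosphotyrosine-FITC DNA substrate (15 nM) added for 5 min. AlphaScreen beads (10 ug/ml) added, 10 min RT; tyrosine-FITC cleavage read as signal loss.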
DT40 TDP1 no CPT – qHTS for Inhibitors of human tyrosyl-DNA phosphodiesterase 1 (TDP1): qHTS in cells in absence of CPT; Potency, µM (highest dose often 46.2 µM), inactives show top-dose activity change, negative = growth inhibition, actives largely listed as inhibitors; hit rate 15% among 420,000; DT40 Tdp1-/- hTDP1 cells, no CPT, ATP luminescence, 48 h; also: nearly all actives have a fitted effect of over 55% in size
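Chicken DT40 Tdp1-/- cells stably complemented with human TDP1 were seeded at 400 cells/well with DMSO in place of 20 nM camptothecin. After compound pinning, cells grew at least 48 hr at 37 °C; viability read by CellTiter-Glo luminescence.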
RORg inh – inhibitors of mouse ROR gamma transcriptional activity; P51450; Drosophila S2 Gal4-RORgamma UAS-luciferase reporter, 20 h; Potency, µM (doses to about 53.6 µM), for inactives: at the top dose activity change, negative = inhibition, hits mostly inhibitors; hit rate 5.4% among 310,000; AID 2551; also: nearly all actives have a fitted effect of over 60% in size
Target sequence (P51450 whole entry, looked up, the tested form may be a part): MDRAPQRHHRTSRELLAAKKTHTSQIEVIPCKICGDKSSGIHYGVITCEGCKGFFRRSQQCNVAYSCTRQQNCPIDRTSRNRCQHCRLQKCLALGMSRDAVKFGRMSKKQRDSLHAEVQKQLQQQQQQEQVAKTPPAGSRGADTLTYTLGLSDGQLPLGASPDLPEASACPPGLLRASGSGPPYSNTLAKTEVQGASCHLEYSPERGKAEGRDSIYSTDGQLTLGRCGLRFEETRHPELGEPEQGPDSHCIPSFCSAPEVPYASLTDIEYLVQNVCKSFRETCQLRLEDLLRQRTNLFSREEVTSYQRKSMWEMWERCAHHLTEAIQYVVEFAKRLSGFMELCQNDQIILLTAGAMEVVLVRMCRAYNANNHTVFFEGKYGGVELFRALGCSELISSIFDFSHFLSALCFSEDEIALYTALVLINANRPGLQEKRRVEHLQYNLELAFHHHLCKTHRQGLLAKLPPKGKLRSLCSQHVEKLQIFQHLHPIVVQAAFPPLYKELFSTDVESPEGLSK
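Drosophila Schneider cells stably carrying a metallothionein-driven Gal4 DBD–ROR gamma fusion and a UAS-Photinus luciferase reporter were exposed to compound for 1 hr, then induced with copper sulfate (700 uM final) for 20 hr at ambient temperature before luminescence reading.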
TDP1 cell CPT – DT40-hTDP1 cell growth loss with CPT. chicken DT40 Tdp1-/-;hTDP1 cells + 20 nM CPT, ATP luminescence, 48 h. Potency, µM (highest dose often 46.2 µM), inactives show at the highest dose activity change, negative = growth inhibition, hits mostly inhibitors. hit rate 12% among 420,000; also: nearly all actives have a fitted effect of over 55% in size
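Chicken DT40 Tdp1-/- cells stably complemented with human TDP1 were seeded at 400 cells/well in medium containing 20 nM camptothecin, exposed to pin-transferred compounds, and grown at 37 °C for at least 48 hr. Viability was read as ATP luminescence.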
Starred values were filed as active, the others as inactive; ? = inconclusive; / = not tested or not shown; [ ] = remark or other dose. The list is not random: actives were taken first. Their share in the collection is about 19%. Calls follow the shape of the dose curve; as a rule, active = well fitted curve in the direction sought with a large enough effect; inconclusive = small, poorly fitted or top-dose-only effect, or another doubt; inactive = no such curve, though single readings can be large; an effect the other way counts as inactive or inconclusive. % is scaled to controls: 0 for no effect and ±100 for the full control effect; potency is read from the fitted curve at half-maximal effect.

SMILES | Gal4-VP16 FLuc | TDP1 inh | DT40 TDP1 no CPT | RORg inh | TDP1 cell CPT
Cc1cc(OCCCn2ccnc2)cc(C(C)C)c1 | -1% | 4% | 0% | 32µM* | 0%
O=C(NNc1nccc(C(F)(F)F)n1)Nc1cccc(Cl)c1 | 5% | / | 2% | 7% | 3%
CCCNC(=O)c1ccc(N2CCC3(CC2)CC(c2ccccc2)=NO3)c([N+](=O)[O-])c1 | ? | / | ? | 15% | 21µM*
CCCCCn1c(CCNC(=O)CCC)nc2ccccc21 | -5% | 3% | 16µM* | -20% | ?
COc1ccc(Cc2noc(CN(C)CCN3CCc4ccccc4C3)n2)cc1OC | 0% | 8% | ? | -7% | ?
CC(C)NC(=O)C1(C)CSCC(=O)N1CCCn1ccnc1 (centres undefined) | / | / | 3% | / | 15%
CCc1ccc(C(=O)c2cn(CC(=O)Nc3cccc(OC)c3)c3ccc(OC)cc3c2=O)cc1 | / | / | 23µM* | / | ?
CCCc1cc(-c2n[nH]c(C)c2-c2ccc(C(=O)OCC)o2)c(O)cc1O | 1% | 9% | ? | ? | ?
Cc1cc(C)nc(-n2nc(C)c3c2N(Cc2ccccc2)C(=O)CC3c2ccc(Cl)cc2)n1 (centres undefined) | / | 2% | ? | / | 16µM*
CCOC(=O)c1ccc2c(c1)NC(=O)C(N1CCN(c3ccc(OC)cc3)CC1)S2 (centres undefined) | -6% | 3% | ? | -27% | ?
COc1cccc(/C=N/c2nc3ccccc3n2C)c1O | ? | 2% | -1% | ? | -6%
CCC(NC(=S)NC1CCCCC1)c1ccc(C(C)C)cc1 (centres undefined) | 2.5µM* | 3% | / | 1.8µM* | /
C=CC[C@@H](Cc1ccc(F)cc1)C(=O)OC[C@H]1CCCN1C(=O)[C@@H](CC=C)CC(=O)N(CCO)Cc1ccccc1 | / | 1% | 13µM* | / | 15µM*
COc1ccc(-c2nc3ccccc3c(=O)n2Cc2ccco2)cc1COc1ccc(NC(C)=O)cc1 | / | -4% | / | / | /
COc1ccc(NC(=O)CSCc2cc(=O)c3cc(Cl)ccc3[nH]2)cc1 | / | 3% | -29% | / | 1%
Cc1ccc(N(CC(=O)NCCSc2ccccc2)S(=O)(=O)c2ccc(F)cc2)cc1 | / | -3%[12.3 µM] | 9.2µM* | / | ?
COc1ccc(NC(=O)c2cccc(C(=O)Nc3ccc(OC)cc3)n2)cc1 | 0% | 2% | / | 15% | /
O=C(c1cccc(S(=O)(=O)N2CCN(c3ccccc3)CC2)c1)N1CCCC(C(F)(F)F)C1 (centres undefined) | / | -2% | 5.2µM* | / | 7.3µM*
O=C(Cc1ccccc1)Nc1cc(C(=O)c2ccccc2)ccc1N1CCOCC1 | 8% | 1% | -86% | -1% | -70%
CC1(C)C2CCC1(CS(=O)(=O)NCc1ccc(S(N)(=O)=O)cc1)C(=O)C2 (centres undefined) | 2% | 3% | 0% | -15% | 1%
CCC(C)NCCOc1ccc(Br)cc1 (centres undefined) | 6% | -4% | -30% | 3% | -14%
O=C1c2cc(Cl)ccc2OC2(CCNCC2)C12CC(c1ccccc1)=NO2 (centres undefined) | 5% | 5% | 16µM* | 22% | 21µM*
O=C(Cn1nnc(-c2ccccc2)n1)c1ccccc1 | -2% | -2% | -26% | ? | -24%
CCOC(=O)C1=CCC(c2ccccc2)N(S(=O)(=O)c2ccccc2C)C1 (centres undefined) | / | / | 23µM* | / | ?
Cc1ccc2cc(CN(CCCO)S(=O)(=O)c3cccc4nsnc34)c(=O)[nH]c2c1 | ? | 4% | -16% | 22% | ?
COc1ccc(-c2nnc(SCC(=O)c3ccc(O)cc3O)o2)cc1 | ? | 2% | -26% | 5.6µM* | -3%
C[C@H](CO)N1C[C@H](C)[C@@H](CN(C)Cc2ccncc2)Oc2c(NC(=O)C3CCCCC3)cccc2C1=O | / | 3% | ? | / | ?
Cc1ccc(O)c(CC(C)C)n1 | 8% | -1% | -35% | -1% | -15%
O=C(NC(=S)NNC(=O)c1ccccc1O)c1ccccc1 | -8% | / | 29µM* | 11µM* | ?
